Our source for the Potency values is PubChem BioAssay (NCATS).

Values joined by “and” are separate entries in the source; they are usually repeats but may differ in a detail not shown here. Equal entries are not always repeated. Results filed as inconclusive are left out. Active and inactive are the calls of the source. The call rests on the fitted dose curve; in most records, active means well fitted curve in the direction sought with a large enough effect; inconclusive means small, poorly fitted or top-dose-only effect, or another doubt; inactive means no such curve, though single readings can be large; an effect the other way counts as inactive or inconclusive.

Assay [1] is described as follows: qHTS of pediatric cancer cell lines to identify multiple opportunities for drug repurposing: Primary screen for DAOY cells (AID 1347090). Further: nearly all actives have a fitted effect of over 55% in size. Further: potency means the concentration at half of the fitted maximal effect. The method, boiled down: (§1)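 Viability measured as metabolically active cells via CellTiter-Glo luminescence following 48 hours of compound exposure, 11-point dilutions in confirmatory testing. 500-1,000 cells/well plated 5 hours before dosing; controls were DMSO and 2.3 µM bortezomib.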
(In qHTS, concentration-response curves come from the screen itself.)

The nature of assay [2]: qHTS of pediatric cancer cell lines to identify multiple opportunities for drug repurposing: Primary screen for SJ-GBM2 cells (AID 1347091). Further: potency means the concentration at half of the fitted maximal effect. The method, boiled down: as §1
Assay [3] is described as follows: qHTS of pediatric cancer cell lines to identify multiple opportunities for drug repurposing: Primary screen for A673 cells (AID 1347092). Further: nearly all actives have a fitted effect of over 45% in size. Further: potency means the concentration at half of the fitted maximal effect. An outline of the steps: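 A673 cells (500-1,000 cells/well in growth media) were pre-incubated 5 h at 37 degrees C, then exposed to compounds for 48 h. Viability was read as CellTiter-Glo luminescence; concentration-response curves came directly from the primary screen.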

Assay [4] can be described thus: qHTS of pediatric cancer cell lines to identify multiple opportunities for drug repurposing: Primary screen for SK-N-MC cells (AID 1347093). Further: potency means the concentration at half of the fitted maximal effect. An outline of the steps: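 Metabolically active cells were quantified by ATP-dependent luminescence (CellTiter-Glo, 15 min at room temperature) following 48 h treatment. Cells had been plated at 500-1,000 per well and settled for 5 h beforehand.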

A short description of assay [5]: qHTS of pediatric cancer cell lines to identify multiple opportunities for drug repurposing: Primary screen for BT-37 cells (AID 1347094). Further: potency means the concentration at half of the fitted maximal effect. The method, boiled down: (§2)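 Primary screen of approved and investigational compounds on cells in growth media at 37 degrees C, 5% CO2. MIPE set at 11-point and NPC set at 8-point dilutions; viability scored by ATP-based luminescence at 48 hours.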

Assay [6] can be described thus: qHTS of pediatric cancer cell lines to identify multiple opportunities for drug repurposing: Primary screen for NB-EBc1 cells (AID 1347095). Further: potency means the concentration at half of the fitted maximal effect. An outline of the steps:
as §2

The nature of assay [7]: qHTS of pediatric cancer cell lines to identify multiple opportunities for drug repurposing: Primary screen for U-2 OS cells (AID 1347096). Further: nearly all actives have a fitted effect of over 50% in size. Further: potency means the concentration at half of the fitted maximal effect. The method, boiled down:
(§3)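 Viability after 48 h compound treatment at 37C, 500-1,000 cells/well, read as ATP luminescence with CellTiter-Glo. Primary screens used 11-point (MIPE, 0.78 nM-46 µM) or 8-point (NPC, 0.59 nM-46 µM) final concentrations; follow-up screens used 11-point dilutions.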

Assay [8] is described as follows: qHTS of pediatric cancer cell lines to identify multiple opportunities for drug repurposing: Primary screen for Saos-2 cells (AID 1347097). Further: nearly all actives have a fitted effect of over 40% in size. Further: potency means the concentration at half of the fitted maximal effect. The method, boiled down:
as §2

A short description of assay [9]: qHTS of pediatric cancer cell lines to identify multiple opportunities for drug repurposing: Primary screen for SK-N-SH cells (AID 1347098). Further: nearly all actives have a fitted effect of over 65% in size. Further: potency means the concentration at half of the fitted maximal effect. The method, boiled down:
(§4)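 Cells (500-1,000/well) rested 5 h, then received compounds for 48 h; metabolically active cells were measured by CellTiter-Glo luminescence. Final concentrations spanned up to 46 µM (MIPE, 11-point) or 0.59 nM-46 µM (NPC, 8-point) in primary screens, 11-point in follow-ups.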

Assay [10] can be described thus: qHTS of pediatric cancer cell lines to identify multiple opportunities for drug repurposing: Primary screen for NB1643 cells (AID 1347099). Further: nearly all actives have a fitted effect of over 50% in size. Further: potency means the concentration at half of the fitted maximal effect. An outline of the steps:
as §2

A short description of assay [11]: qHTS of pediatric cancer cell lines to identify multiple opportunities for drug repurposing: Primary screen for LAN-5 cells (AID 1347100). Further: potency means the concentration at half of the fitted maximal effect. The method, boiled down:
as §3

Assay [12] is described as follows: qHTS of pediatric cancer cell lines to identify multiple opportunities for drug repurposing: Primary screen for BT-12 cells (AID 1347101). Further: nearly all actives have a fitted effect of over 25% in size. Further: potency means the concentration at half of the fitted maximal effect. The method, boiled down:
as §4

Assay [13] is described as follows: qHTS of pediatric cancer cell lines to identify multiple opportunities for drug repurposing: Primary screen for Rh18 cells (AID 1347102). Further: nearly all actives have a fitted effect of over 65% in size. Further: potency means the concentration at half of the fitted maximal effect. An outline of the steps:
as §3

A short description of assay [14]: qHTS of pediatric cancer cell lines to identify multiple opportunities for drug repurposing: Primary screen for RD cells (AID 1347104). Further: nearly all actives have a fitted effect of over 55% in size. Further: potency means the concentration at half of the fitted maximal effect. An outline of the steps:
as §2

Assay [15] is described as follows: qHTS of pediatric cancer cell lines to identify multiple opportunities for drug repurposing: Primary screen for MG 63 (6-TG R) cells (AID 1347105). Further: nearly all actives have a fitted effect of over 50% in size. Further: potency means the concentration at half of the fitted maximal effect. An outline of the steps: as §2
A short description of assay [16]: qHTS of pediatric cancer cell lines to identify multiple opportunities for drug repurposing: Primary screen for control Hh wild type fibroblast cells (AID 1347106).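 Further: series mostly up to about 46 µM; a drop in luminescence marks cytotoxicity and a rise apparent proliferation; nearly all actives have a fitted effect of over 55% in size.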 The method, boiled down: as §3
Assay [17] can be described thus: qHTS of pediatric cancer cell lines to identify multiple opportunities for drug repurposing: Primary screen for Rh30 cells (AID 1347107). Further: series mostly up to about 46 µM; nearly all actives have a fitted effect of over 75% in size. The method, boiled down:
as §3

A short description of assay [18]: qHTS of pediatric cancer cell lines to identify multiple opportunities for drug repurposing: Primary screen for Rh41 cells (AID 1347108).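 Further: series mostly up to about 46 µM; luminescence drop marks cytotoxic hits; nearly all actives have a fitted effect of over 70% in size.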 An outline of the steps:
as §2

The nature of assay [19]: qHTS of pediatric cancer cell lines to identify multiple opportunities for drug repurposing: Primary screen for OHS-50 cells (AID 1347103). Further: nearly all actives have a fitted effect of over 40% in size. Further: potency means the concentration at half of the fitted maximal effect. An outline of the steps: as §4

Consider `OC(CCN1CCCCC1)(c1ccccc1)C1CC2C=CC1C2` (stereo unspecified), for which the Potency result in [1], in assay [2], in assay [3], in [4], in assay [5] and in assay [6] was “inactive” each time. The Potency result in [7], in [8], in assay [9], in assay [10], in assay [11] and in [12] was “inactive” in each case. Further, the Potency entry in assay [13], in assay [14], in [15], in assay [16], in assay [17] and in [18] was “inactive” each time.
Consider `Cc1[nH]c(=O)c(C#N)cc1-c1ccc2nccn2c1`, for which the Potency entry in assay [1], in [2], in [3], in assay [4], in assay [5] and in assay [6] was “inactive” throughout. Also, the Potency entry in [7], in [8], in [9], in [10], in assay [11] and in assay [12] was “inactive” each time. The Potency entry in assay [13], in assay [14], in [15], in assay [16], in assay [17] and in [18] was “inactive” throughout.
Take `NS(=O)(=O)c1cc2c(cc1Cl)NC=NS2(=O)=O`: the Potency entry in assay [1], in assay [2], in assay [3], in [5], in assay [6] and in assay [7] was “inactive” each time. Further, the Potency entry in assay [8], in assay [9], in [10], in assay [11], in assay [12] and in assay [13] was “inactive” each time. In addition, the Potency entry in assay [19], in assay [14], in assay [15], in assay [16], in [17] and in [18] was “inactive” each time.
`O=C(O)COCCN1CCN(C(c2ccccc2)c2ccc(Cl)cc2)CC1` (stereo unspecified): the Potency entry in assay [1], in assay [2], in assay [3], in assay [4], in assay [5] and in [6] was “inactive” throughout. Also, the Potency entry in [7], in [8], in assay [9], in assay [10], in assay [11] and in assay [12] was “inactive” throughout. Besides, the Potency entry in assay [13], in [19], in assay [14], in assay [15], in [16] and in assay [17] was “inactive” throughout. Moreover, in [18], the Potency result was “inactive”.
For the compound `O=C(O)[C@@H](c1ccc(OCc2ccc3ccccc3n2)cc1)C1CCCC1`, the Potency result in assay [1], in assay [2], in [3], in assay [4], in [5] and in assay [7] was “inactive” in each case. The Potency result in assay [8], in [9], in assay [11], in [12], in assay [13] and in [14] was “inactive” each time. The Potency entry in assay [15], in [16] and in assay [17] was “inactive” each time.
With `CC1(C)SCCN(S(=O)(=O)c2ccc(OCC#CCO)cc2)[C@@H]1C(=O)NO`, the Potency result in [1], in [2], in [3], in assay [4], in assay [5] and in assay [6] was “inactive” in each case. Besides, the Potency entry in assay [7], in assay [8], in [10], in assay [11], in assay [12] and in [13] was “inactive” in each case. The Potency result in [19], in assay [14], in assay [15], in assay [16], in assay [17] and in assay [18] was “inactive” in each case.
`CC(C)(C)OC(=O)CN(Cc1ccc(Cl)cc1)Cc1ccc([N+](=O)[O-])s1`: the Potency result in assay [1], in [2], in assay [3], in assay [5], in assay [7] and in assay [9] was “inactive” throughout. Also, the Potency entry in assay [11], in assay [13], in assay [15] and in assay [17] was “inactive” each time. Further, in assay [4], the Potency is 20.9 µM (active).
For the compound `CCn1cc(C(=O)O)c(=O)c2cc(F)c(N3CCNC(C)C3)c(F)c21` (stereo unspecified), the Potency result in assay [1], in assay [2], in assay [3], in [4], in [5] and in assay [6] was “inactive” in each case. The Potency result in [7], in assay [8], in assay [11], in assay [12], in assay [13] and in [19] was “inactive” each time. Moreover, the Potency entry in [14], in [15], in assay [17] and in [18] was “inactive” throughout.
Take `NC(=O)c1ccc(I)c([N+](=O)[O-])c1`: the Potency result in assay [1], in assay [2], in [5], in assay [6], in assay [7] and in assay [8] was “inactive” in each case. The Potency result in [9], in assay [10], in assay [11], in assay [12], in assay [13] and in [19] was “inactive” in each case. Besides, the Potency result in assay [14], in assay [15] and in assay [17] was “inactive” each time. In addition, the Potency in [3] is 18.7 µM (active); in [4], 3.72 µM (active).
As to `CCC(C)(C)C(=O)O[C@H]1C[C@@H](C)C=C2C=C[C@H](C)[C@H](CC[C@@H]3C[C@@H](O)CC(=O)O3)[C@H]21`, the Potency is 6.68 µM (active) and 5.9 µM (active) in assay [1]; 3.35 µM (active) and 14.8 µM (active) in assay [2]; 10.6 µM (active) in assay [3]; 33.2 µM (active) in assay [4]; 18.7 µM (active) in assay [7]; 2.37 µM (active) and 2.96 µM (active) in assay [8]. Moreover, the Potency in assay [9] is 7.7 µM (active) and 21.5 µM (active); in assay [12] it was 1.38 µM (active) and 1.93 µM (active); in assay [13] it was 8.41 µM (active) and 14.8 µM (active); in assay [19], 6.17 µM (active) and 10.9 µM (active); in assay [15], 2.66 µM (active) and 4.69 µM (active). In addition, the Potency entry in assay [11], in assay [14], in assay [16] and in [18] was “inactive” each time.
With `COc1nc(-c2ccc3c(c2)OCO3)n(-c2ccc(NC(=O)CSc3ccccc3)cc2)n1`, the Potency entry in [1], in [2], in assay [3], in assay [4], in [5] and in assay [6] was “inactive” in each case. Besides, the Potency result in assay [7], in assay [9], in assay [10], in [11], in assay [12] and in assay [13] was “inactive” each time. For the same compound, the Potency entry in assay [14], in [15], in assay [16], in assay [17] and in assay [18] was “inactive” in each case.
On to `CC(C)OC(=O)C1=CN(C(=O)c2ccc(F)c(F)c2)CC(C)(C)c2c1[nH]c1ccccc21`, for which the Potency result in [1], in assay [2], in [3], in assay [5], in assay [6] and in [7] was “inactive” throughout. For the same compound, the Potency entry in assay [9], in assay [11], in assay [12], in assay [13], in assay [19] and in assay [14] was “inactive” throughout. In addition, the Potency result in assay [15], in [17] and in [18] was “inactive” in each case. The Potency in [4] was 26.4 µM (active).
Take `O=C1[C@H](Cc2ccc(O)cc2)N2C(=O)CCN(C(=O)NCc3ccccc3)[C@H]2CN1Cc1cccc2ccccc12`: the Potency is 14.8 µM (active) in assay [1]; 10.5 µM (active) in assay [2]; 11.8 µM (active) in assay [3]; 1.18 µM (active) in [4]; 4.85 µM (active) in assay [5]; 14.8 µM (active) in assay [6]. The Potency in [10] is 2.96 µM (active); in assay [11], 10.5 µM (active); in assay [14], 10.5 µM (active); in assay [15] it was 3.72 µM (active). The Potency entry in assay [7] was “inactive”.
For `CCCCNc1cc(C(=O)O)cc(S(N)(=O)=O)c1Oc1ccccc1`, the Potency entry in assay [1], in assay [2], in [3], in assay [5], in assay [6] and in assay [7] was “inactive” in each case. Besides, the Potency entry in [8], in [9], in assay [10], in [11], in assay [12] and in assay [13] was “inactive” throughout. The Potency entry in [19], in assay [14], in assay [15], in assay [17] and in [18] was “inactive” each time.
